Test results reported in PubChem BioAssay AID1159614 (National Center for Advancing Translational Sciences (NCATS), 2016).
The campaign covered roughly 45,000 compounds. About 65 (0.1%) were called active. The call rests on the fitted dose curve; in most records, active means well fitted activation curve with a large enough effect; inconclusive means small, poorly fitted or top-dose-only effect; inactive means no such curve, though single readings can be large or run the other way. Only a selection was taken, and actives are over-represented in it overall.

Biological target: Galactocerebrosidase (Homo sapiens) (UniProt P54803)
Experiment: A Novel Cell-Based Assay to Identify Small Molecules for B -Galactocerebrosidase; further: 0% is about no effect; nearly all actives have a fitted effect of over 65% in size
Conditions: 145M-Twi-hGALC-G270D cells (Twitcher mouse brain line with human GALC G270D), HMU-beta-Gal fluorescence, 48 h; series mostly up to 57.5 µM; activation: at the top concentration
Excerpt: Lysosomal storage diseases (LSDs) are caused by genetic mutations in genes encoding proteins important for normal lysosomal function. Globoid cell leukodystrophy (GLD), mostly known as Krabbe disease, is a prototype of the neurological LSDs caused by deficiency of beta-galactocerebrosidase (GALC). In brain specimens of GLD patients, psychosine levels are substantially elevated. At elevated concentrations, psychosine becomes cytotoxic to neuronal cells, particularly to oligodendrocytes (OLG), neural cells responsible for myelin formation. Therefore, the biochemical disturbances in GLD are manifested by different degrees of brain demyelination resulting in a broad spectrum of neurological manifestations. Most of the FDA-approved therapies are based on enzyme replacement therapeutic (ERT) agents, which treat non-neurological symptoms of Gaucher disease, Fabry disease, few mucopolysaccharidoses and Pompe disease. Unfortunately, in GLD, a primarily neurological LSD, ERT agents, as large molecular weight molecules unable to cross the blood-brain barrier, which makes this an inefficacious therapeutic approach. In GLD, increasing the residual GALC activity just above the critical threshold (~10% of wild type enzymatic activity), the cytotoxic levels of psychosine will be reduced, avoiding the OLGs apoptosis and the subsequent demyelination process. This will translate in disease stabilization and amelioration of GLD patient symptoms.
A cell-based assay in 1,536-well plate format was developed to implement a quantitative high-throughput screening (qHTS) assay using GLD-disease relevant cells to identify small molecules that produce enhancements of the residual enzymatic activity levels of mutants GALC found and prevalent in GLD patients. Compounds that are active may therefore have some therapeutic application for GLD. After the treatment of live cells for a determined period, using a fluorescent GALC specific substrate, the mutant residual GALC activity is measured. This cell-based qTHS assay was used to screen part of the MLPCN library for small molecule able to increase the mutant GALC enzymatic activity. In this assay, increased fluorescent signal corresponds to enhanced levels of mutant GALC residual enzymatic activity. Activation is the desired outcome for this assay.
NIH Chemical Genomics Center [NCGC]
NIH Molecular Libraries Probe Centers Network [MLPCN]
Assay Submitter (PI): Gustavo Maegawa MD,PhD, University of Florida, Gainesville, FL
2)#Two cell lines were established for the assay: 145M-Twi-hGALC-G270D (brain-derived Twitcher cell line stably expressing human GALC-G270D) and 145M-Twi-hGALC-WT (same 145M-Twi stably expressing human GALC wild type). The Twitcher is the murine C57B/6 model for GLD with naturally occurring homozygous nonsense GALC mutation. The 145M-Twi cell line was established at Maegawa lab (Ribbens J et al 2014).
a.#Media: DMEM/F12 (1:1) with 10% fetal bovine-serum (FBS) with penicillin/streptomycin (PS-1X - 100 I.U./mL of penicillin+100 ug/mL of streptomycin).
b.#The 6-Hexadecanoylamino-4-methylumbelliferyl-b-D-galactoside (HMU-B-gal) substrate was prepared as per Wiederschain et al 1992. Using 20-mL borosilicate tubes, 2.20 mg of HMU-b-Gal was added in each tube to prepare substrate-film with a final air-nitrogen stream evaporation to remove all diluent solvents.
c.#The HMUb-Gal substrate buffer consists of 0.2 M Na2HPO4 (sodium phosphate dibasic)/ 0.1 M Citric Acid with the pH adjusted to 5.2 using HCl. Sodium Azide at 0.02% and Sodium Taurocholate (NaTC) at 1 mg/mL were added to this substrate buffer.
d.#The HMU-b-Gal stopping buffer consist of 0.5 M NaHCO3 (sodium bicarbonate) /0.5 M Na2CO3 (sodium carbonate). […] Triton X-100 at 0.25% was added.
4)#Preparation of HMU-b-Gal substrate tubes
Adding 18.6 mL of the HMUb-Gal substrate buffer to each 20-mL tube (2.20 mg of HMU-b-Gal) will reach a concentration of 0.2 mM. Vortex well the tube until the solution is fully homogenized (clear cloudy solution). […]

Galactocerebrosidase (Homo sapiens), sequence (P54803 whole entry G286D): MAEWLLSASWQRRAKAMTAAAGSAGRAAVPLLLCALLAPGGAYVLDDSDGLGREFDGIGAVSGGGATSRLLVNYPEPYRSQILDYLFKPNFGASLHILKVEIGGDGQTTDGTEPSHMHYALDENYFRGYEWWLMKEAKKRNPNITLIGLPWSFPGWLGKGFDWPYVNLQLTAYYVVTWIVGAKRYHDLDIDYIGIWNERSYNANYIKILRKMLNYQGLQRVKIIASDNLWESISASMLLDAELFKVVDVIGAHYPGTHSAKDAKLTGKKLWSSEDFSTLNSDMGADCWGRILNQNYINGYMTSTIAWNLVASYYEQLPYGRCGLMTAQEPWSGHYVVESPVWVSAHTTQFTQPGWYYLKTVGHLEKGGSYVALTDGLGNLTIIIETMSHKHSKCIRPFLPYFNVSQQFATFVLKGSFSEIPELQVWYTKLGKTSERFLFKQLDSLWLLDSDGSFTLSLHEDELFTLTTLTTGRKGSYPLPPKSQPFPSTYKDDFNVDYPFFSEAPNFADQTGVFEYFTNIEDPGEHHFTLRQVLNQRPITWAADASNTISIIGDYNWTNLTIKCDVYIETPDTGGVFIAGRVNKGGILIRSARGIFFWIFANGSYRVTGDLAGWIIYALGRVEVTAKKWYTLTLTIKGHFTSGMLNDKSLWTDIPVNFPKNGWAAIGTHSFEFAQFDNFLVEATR

activation, inactive:
O=C(O)c1ccc2c(c1)N(Cc1ccc(F)cc1)C(=O)c1ccccc1S2=O (configuration not stated) -9.29%, O=C(NCCCO)c1nn(-c2ccc(Cl)cc2)nc1CO -10.5%, Cc1cccc(CSc2nc3ccncc3n2CC(=O)N(C)C2CCCCC2)c1 -18.8%, Cc1ccc(Cc2nc3ccccc3nc2SCC(=O)Nc2cccc(C(F)(F)F)c2)cc1 -14.6%, COc1cc(CN(CC2CCCO2)C(=O)c2ccccc2F)cc(OC)c1OC (configuration not stated) -1.53%, COc1ccc(CCNC(=O)c2cc3cccc4c3n2CC(C)S4)c(OC)c1OC (configuration not stated) -2.07%, COc1ccc(NC(=O)CSc2nccn2Cc2ccc3c(c2)OCO3)cc1 -12.6%, COc1ccc(-c2c(C)nn3c(N4CCC(C(=O)NCCC(C)C)CC4)cc(C)nc23)cc1OC -9.96%, CC(=O)Nc1c(C)nn(-c2ccccc2)c1N1CCC(C(=O)Nc2cc(Cl)ccc2C)CC1 1.89%, CCOc1cc(C(=O)Nc2nnc3n2CCS3)cc(OCC)c1OCC -19.3%, CN1C(=O)c2ccccc2Sc2ccc(NC(=O)Cc3ccc(Cl)cc3)cc21 -9.11%, CCN(C(=O)c1sc2cc(OC)ccc2c1Cl)c1ccccc1 -1.23%, Cn1nnc2c(N3CCN(c4ccccc4)CC3)ncnc21 -18.9%, COc1ccc(CC(=O)Nc2nnc3n2CCS3)cc1OC 14.6%, O=C(NC1CC(=O)N(c2ccc(F)cc2)C1)c1ccc(S(=O)(=O)N2CCCC2)cc1 (configuration not stated) -10.8%, COc1ccccc1CN1CCC(CNC(=O)c2cnn(-c3cccc(Cl)c3)c2C2CCN(C(=O)OC(C)(C)C)CC2)CC1 -20.3%, COc1ccccc1-c1nnc(SCC(N)=O)o1 -6.59%, COc1cccc(NC(=O)Nc2ccc3c(c2)N(C)C(=O)c2ccccc2S3)c1 -12.1%, CCCSc1nc2sc3c(c2c(=O)n1-c1cccc(Br)c1)CC(C)(C)OC3 -5.57%, COc1ccc(CCNC(=O)Cn2c(=O)n(-c3ccccc3)c(=O)c3c(C)c(C)sc32)cc1OC -4.98%, CCOC(=O)c1c(-c2ccc(OC)cc2)oc2ccc(OCc3ccc(C(=O)OC)cc3)cc12 -11.1%, Cn1c(=O)c2c(nc(Oc3ccc(C#N)cc3)n2Cc2ccc(Cl)cc2Cl)n(C)c1=O -1.55%, COc1cccc(-c2cc(C(=O)Nc3ccc(C)cc3)[nH]n2)c1 -17.3%, O=C(CSc1nc(Nc2ccc(F)c(F)c2)c2ccccc2n1)c1ccc(Cl)cc1 -5.29%, CCOc1ccc(CCNC(=O)CN(c2ccc(C)cc2)S(=O)(=O)N(C)C)cc1OCC -3.15%, C=Cc1ccc(Cn2c(C(=O)OC)cc3sc(C)cc32)cc1 -7.18%, CCOC(=O)c1c(S(=O)(=O)N2CCC(C(=O)NCc3ccccc3OC)CC2)c(C)n(C)c1C -15.9%
